From ChEMBL document CHEMBL3988442, “University of Dundee, Small-Polar-MMV Screening Library” (2021)
For some assays here: Measured potencies and affinities stand elsewhere.

How the values were obtained:
Parameters in all cases: scale not given: direction of the effect not stated beside the values
[1] = molecular target: Protein translocase subunit SecA (Escherichia coli (strain K12)) (UniProt P10408); test: Assay to Identify E. coli SecA ATPase Inhibitors; assay type: functional; details: 30 µM
[2] = molecular target: T1, Ubiquitin-activating enzyme e1, putative (Leishmania donovani (strain BPK282A1)) (UniProt E9BSI1); test: Leishmania donovani Ubiquitin Activating Enzyme (LdE1); assay type: functional; details: 30 µM
T1 sequence (whole entry): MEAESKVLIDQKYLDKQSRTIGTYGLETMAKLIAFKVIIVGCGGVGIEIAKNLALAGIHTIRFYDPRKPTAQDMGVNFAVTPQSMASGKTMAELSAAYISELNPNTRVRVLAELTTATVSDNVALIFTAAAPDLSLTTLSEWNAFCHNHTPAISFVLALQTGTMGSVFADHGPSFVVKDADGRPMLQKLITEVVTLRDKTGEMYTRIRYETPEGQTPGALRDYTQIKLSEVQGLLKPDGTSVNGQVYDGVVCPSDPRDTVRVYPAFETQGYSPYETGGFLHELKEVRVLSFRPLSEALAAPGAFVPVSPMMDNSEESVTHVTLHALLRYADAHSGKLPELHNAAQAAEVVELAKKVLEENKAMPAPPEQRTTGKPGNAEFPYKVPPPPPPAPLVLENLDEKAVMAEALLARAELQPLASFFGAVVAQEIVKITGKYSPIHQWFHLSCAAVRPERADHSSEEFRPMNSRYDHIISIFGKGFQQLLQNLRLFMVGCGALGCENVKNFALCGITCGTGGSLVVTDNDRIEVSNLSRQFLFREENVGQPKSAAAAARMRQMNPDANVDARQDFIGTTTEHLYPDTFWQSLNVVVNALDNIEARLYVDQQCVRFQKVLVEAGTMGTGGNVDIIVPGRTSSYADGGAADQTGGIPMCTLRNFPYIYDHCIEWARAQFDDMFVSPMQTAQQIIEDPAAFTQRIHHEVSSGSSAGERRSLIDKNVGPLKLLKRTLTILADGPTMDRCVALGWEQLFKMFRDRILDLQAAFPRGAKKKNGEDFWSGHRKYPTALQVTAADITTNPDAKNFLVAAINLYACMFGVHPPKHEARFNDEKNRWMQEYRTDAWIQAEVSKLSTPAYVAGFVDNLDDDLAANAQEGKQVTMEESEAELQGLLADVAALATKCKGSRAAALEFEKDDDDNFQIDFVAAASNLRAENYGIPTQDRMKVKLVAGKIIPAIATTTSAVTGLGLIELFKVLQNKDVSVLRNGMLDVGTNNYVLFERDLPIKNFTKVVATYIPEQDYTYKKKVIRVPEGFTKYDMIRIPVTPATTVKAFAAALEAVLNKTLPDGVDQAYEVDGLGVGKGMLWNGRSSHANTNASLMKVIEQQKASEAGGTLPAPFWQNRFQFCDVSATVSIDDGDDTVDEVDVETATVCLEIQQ

[3] = molecular target: Sialic acid-binding Ig-like lectin 9 (Homo sapiens) (UniProt Q9Y336); test: Hs-Siglec9 ALPHAscreen SOP 20170721; details: 10 µM
Trypanosoma cruzi = test: Trypanosoma cruzi phosphomannomutase and mannose-1-phosphate guanylyltransferase assay; assay type: functional; details: 10 µM
[4] = molecular target: T2, Arginase-2, mitochondrial (Homo sapiens) (UniProt P78540); test: in vitro enzyme assay to detect the production of urea directly proportional to the activity of Arginase II; assay type: functional; details: 33.3 µM; also: in the data most compounds retested in dose-response had high values
T2 sequence (whole entry): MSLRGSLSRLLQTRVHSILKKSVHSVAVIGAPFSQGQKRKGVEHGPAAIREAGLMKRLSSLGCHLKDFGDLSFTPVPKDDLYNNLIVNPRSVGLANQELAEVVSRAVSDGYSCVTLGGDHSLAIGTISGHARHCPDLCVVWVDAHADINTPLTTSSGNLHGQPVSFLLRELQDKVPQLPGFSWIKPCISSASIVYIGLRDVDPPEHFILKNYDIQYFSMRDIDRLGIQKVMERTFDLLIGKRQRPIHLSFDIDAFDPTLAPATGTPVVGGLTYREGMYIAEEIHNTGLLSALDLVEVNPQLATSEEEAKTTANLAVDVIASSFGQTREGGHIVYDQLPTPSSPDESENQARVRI

[5] = molecular target: T3, Proteasome subunit beta (Trypanosoma cruzi) (UniProt O96673); test: Trypanosoma cruzi proteasome chymotrypsin-like activity (TcProtChymo) assay.; also: in the data most compounds retested in dose-response had high values; assay type: functional; details: 9.37 µM
T3 sequence (whole entry): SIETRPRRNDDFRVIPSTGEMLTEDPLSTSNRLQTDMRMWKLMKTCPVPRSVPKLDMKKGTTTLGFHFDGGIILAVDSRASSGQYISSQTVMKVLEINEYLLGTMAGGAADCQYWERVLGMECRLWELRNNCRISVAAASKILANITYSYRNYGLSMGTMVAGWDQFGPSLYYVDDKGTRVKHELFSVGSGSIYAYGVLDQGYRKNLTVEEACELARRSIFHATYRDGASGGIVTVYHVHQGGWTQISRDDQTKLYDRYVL

Homo sapiens = organism: Homo sapiens; test: To identify inhibition of the IFN signalling (Jak-Stat) pathway via expression of an eGFP reporter gene under the control of an IFN-stimulated response element (ISRE) containing MxA promoter.; assay type: functional; details: 30 µM
[6] = molecular target: T4, Tyrosyl-tRNA synthetase, putative (Trypanosoma cruzi (strain CL Brener)) (UniProt Q4DSP6); test: Trypanosoma cruzi tyrosyl tRNA synthetase (TcYRS) _High Tyrosine SOP; assay type: functional; details: 30 µM; also: in the data most compounds retested in dose-response had high values
T4 sequence (whole entry): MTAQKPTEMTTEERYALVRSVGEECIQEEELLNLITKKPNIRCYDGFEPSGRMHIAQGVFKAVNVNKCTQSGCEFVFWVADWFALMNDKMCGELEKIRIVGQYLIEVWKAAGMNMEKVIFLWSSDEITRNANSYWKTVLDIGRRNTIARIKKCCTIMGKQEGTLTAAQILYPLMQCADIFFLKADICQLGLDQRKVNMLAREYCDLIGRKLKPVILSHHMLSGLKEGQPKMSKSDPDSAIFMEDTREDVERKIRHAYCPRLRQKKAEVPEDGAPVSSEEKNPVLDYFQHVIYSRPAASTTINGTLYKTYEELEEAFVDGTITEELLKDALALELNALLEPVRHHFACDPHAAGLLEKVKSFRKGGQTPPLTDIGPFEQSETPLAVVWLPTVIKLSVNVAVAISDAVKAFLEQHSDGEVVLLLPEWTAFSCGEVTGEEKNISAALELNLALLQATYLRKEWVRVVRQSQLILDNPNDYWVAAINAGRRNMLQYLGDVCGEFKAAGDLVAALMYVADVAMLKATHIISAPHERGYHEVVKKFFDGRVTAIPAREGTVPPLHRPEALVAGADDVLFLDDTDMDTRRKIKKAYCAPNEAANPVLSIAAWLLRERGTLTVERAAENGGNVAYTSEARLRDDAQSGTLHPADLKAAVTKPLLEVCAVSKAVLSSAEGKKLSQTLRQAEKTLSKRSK

[7] = molecular target: T4, Tyrosyl-tRNA synthetase, putative (Trypanosoma cruzi (strain CL Brener)); test: Trypanosoma cruzi tyrosyl tRNA synthetase (TcYRS) SOP; assay type: functional; details: 30 µM
[8] = molecular target: Chromo domain-containing protein 1 (Saccharomyces cerevisiae (strain ATCC 204508 / S288c) (Baker's yeast)) (UniProt P32657); test: ScCHD-1 Enzyme Inhibition Assay; assay type: functional; details: 30 µM; also: in the data most compounds retested in dose-response had high values
Chromo domain-containing protein 1 (Saccharomyces cerevisiae (strain ATCC 204508 / S288c) (Baker's yeast)), sequence (P32657 whole entry, the tested form may be a part): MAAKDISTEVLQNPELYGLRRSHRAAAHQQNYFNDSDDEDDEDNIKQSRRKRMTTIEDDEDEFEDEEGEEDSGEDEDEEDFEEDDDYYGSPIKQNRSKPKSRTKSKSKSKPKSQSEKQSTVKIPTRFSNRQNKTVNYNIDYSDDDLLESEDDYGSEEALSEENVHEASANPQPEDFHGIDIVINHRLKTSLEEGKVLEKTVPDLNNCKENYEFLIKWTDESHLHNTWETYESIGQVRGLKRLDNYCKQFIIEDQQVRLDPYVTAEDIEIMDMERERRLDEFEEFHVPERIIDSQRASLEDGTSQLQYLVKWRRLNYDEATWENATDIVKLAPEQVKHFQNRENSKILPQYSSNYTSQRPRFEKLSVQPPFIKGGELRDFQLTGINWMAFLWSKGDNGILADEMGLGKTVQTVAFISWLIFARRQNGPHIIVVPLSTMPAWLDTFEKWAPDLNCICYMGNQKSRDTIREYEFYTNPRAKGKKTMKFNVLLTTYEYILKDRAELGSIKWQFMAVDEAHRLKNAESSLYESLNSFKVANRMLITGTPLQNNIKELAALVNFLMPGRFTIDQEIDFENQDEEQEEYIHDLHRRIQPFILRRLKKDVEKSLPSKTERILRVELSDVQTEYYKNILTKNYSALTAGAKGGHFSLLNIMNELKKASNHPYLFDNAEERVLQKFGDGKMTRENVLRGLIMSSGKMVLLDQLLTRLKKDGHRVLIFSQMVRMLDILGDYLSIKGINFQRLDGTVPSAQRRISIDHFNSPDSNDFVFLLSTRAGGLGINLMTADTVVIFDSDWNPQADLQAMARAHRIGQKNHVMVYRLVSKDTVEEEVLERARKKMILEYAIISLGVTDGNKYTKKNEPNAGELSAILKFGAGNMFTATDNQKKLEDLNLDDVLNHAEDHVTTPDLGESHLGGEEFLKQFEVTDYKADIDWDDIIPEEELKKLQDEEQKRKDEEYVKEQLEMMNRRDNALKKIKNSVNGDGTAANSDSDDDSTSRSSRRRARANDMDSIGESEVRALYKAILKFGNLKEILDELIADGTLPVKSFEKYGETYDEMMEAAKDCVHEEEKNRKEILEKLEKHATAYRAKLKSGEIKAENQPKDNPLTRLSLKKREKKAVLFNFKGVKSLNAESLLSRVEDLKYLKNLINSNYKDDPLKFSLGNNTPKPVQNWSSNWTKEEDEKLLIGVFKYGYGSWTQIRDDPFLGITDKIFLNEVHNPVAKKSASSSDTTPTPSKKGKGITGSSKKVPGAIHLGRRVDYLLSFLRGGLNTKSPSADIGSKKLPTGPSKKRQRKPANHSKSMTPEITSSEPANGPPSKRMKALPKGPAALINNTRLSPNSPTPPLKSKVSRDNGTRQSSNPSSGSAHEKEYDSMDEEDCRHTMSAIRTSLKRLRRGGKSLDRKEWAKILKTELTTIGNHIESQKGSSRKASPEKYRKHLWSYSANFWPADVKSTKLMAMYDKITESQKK

Sialic acid-binding Ig-like lectin 9 (Homo sapiens), sequence (Q9Y336 whole entry): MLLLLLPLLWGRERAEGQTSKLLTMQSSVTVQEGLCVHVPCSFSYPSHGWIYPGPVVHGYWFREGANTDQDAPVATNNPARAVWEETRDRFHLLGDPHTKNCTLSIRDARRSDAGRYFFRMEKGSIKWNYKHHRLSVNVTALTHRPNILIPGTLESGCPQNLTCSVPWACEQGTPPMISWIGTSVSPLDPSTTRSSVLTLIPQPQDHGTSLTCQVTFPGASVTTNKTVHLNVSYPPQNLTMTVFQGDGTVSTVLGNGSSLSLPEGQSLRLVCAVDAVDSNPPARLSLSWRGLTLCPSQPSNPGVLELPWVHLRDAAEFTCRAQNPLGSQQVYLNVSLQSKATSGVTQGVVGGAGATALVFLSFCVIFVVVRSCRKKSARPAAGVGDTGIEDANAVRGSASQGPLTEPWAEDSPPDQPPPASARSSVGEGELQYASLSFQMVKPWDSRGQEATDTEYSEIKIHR
Protein translocase subunit SecA (Escherichia coli (strain K12)), sequence (P10408 whole entry): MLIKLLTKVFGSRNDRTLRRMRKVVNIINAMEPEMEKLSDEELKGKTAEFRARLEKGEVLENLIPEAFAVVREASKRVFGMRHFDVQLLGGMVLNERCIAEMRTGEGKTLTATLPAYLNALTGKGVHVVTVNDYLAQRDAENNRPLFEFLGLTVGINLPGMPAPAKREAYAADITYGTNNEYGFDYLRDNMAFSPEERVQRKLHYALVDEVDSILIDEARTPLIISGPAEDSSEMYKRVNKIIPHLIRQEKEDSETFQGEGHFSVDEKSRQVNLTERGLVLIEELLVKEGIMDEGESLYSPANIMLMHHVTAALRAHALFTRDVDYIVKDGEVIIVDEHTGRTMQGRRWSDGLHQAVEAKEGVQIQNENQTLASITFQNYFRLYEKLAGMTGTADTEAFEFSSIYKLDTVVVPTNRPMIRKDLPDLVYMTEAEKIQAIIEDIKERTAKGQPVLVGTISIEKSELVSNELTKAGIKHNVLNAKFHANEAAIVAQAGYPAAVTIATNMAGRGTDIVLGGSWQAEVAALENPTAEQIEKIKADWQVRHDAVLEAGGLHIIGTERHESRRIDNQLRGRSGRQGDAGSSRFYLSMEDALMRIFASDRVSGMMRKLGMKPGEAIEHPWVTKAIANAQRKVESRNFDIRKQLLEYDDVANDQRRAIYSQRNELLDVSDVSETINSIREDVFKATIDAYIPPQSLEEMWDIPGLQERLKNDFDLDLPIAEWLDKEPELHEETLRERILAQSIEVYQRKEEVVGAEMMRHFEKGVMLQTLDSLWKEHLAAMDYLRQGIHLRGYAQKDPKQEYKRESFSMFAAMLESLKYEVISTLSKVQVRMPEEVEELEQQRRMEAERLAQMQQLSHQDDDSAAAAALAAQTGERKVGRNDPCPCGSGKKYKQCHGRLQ

Row | SMILES | Percent Effect [1] | Percent Effect [2] | Percent Effect [3] | Percent Effect (Trypanosoma cruzi) | Percent Effect [4] | Percent Effect [5] | Percent Effect (Homo sapiens) | Percent Effect [6] | Percent Effect [7] | Percent Effect [8]
1 | O=C(CO)N1CCc2onc(Cn3cccn3)c2C1 | -5.41% | 3.9% | 3.29% | 1.27% | -1.62% | 7.5% | -4.61% | 2.63% | 5.13% | 0.404%
2 | CNc1cncc(C2CCCN2C(=O)c2ccc3oc(C)cc3c2)n1 (stereo not given) | -2.25% | 12% | -1.38% | 3.35% | -1.33% | 16.6% | -2.62% | 3.17% | 7.5% | -26.1%
3 | c1cnc(N2CCC3(CC2)CN(CC2CC2)c2ccccc23)nc1 | -2.71% | -9.09% | 0.418% | 2.81% | -2.28% | -0.0858% | 15% | 33.8% | 20% | 9.61%
4 | CCOCC1CN(S(C)(=O)=O)Cc2cnn(CC3CCOCC3)c21 (stereo not given) | -3.9% | 1.3% | -0.726% | -5.94% | -5.26% | 10.5% | 0.606% | 3.68% | 12.8% | -2.94%
5 | CS(=O)(=O)Cc1cccc(C(=O)N2CCCC(n3cccn3)C2)c1 (stereo not given) | -3.02% | 2.56% | -5.84% | -5.92% | -1.23% | 4.69% | 24.6% | 2.39% | 1.21% | -5.08%
6 | CC(=O)N1N=C(c2ccccc2)OC1C(=O)NCCC1=CCCCC1 (stereo not given) | 1.88% | 12% | -5.04% | -0.986% | 2.21% | 7.55% | 26.2% | -1.06% | 5% | -32.1%
7 | COc1ccc(C(C)NC(=O)NCCCn2cncn2)cc1F (stereo not given) | -2.93% | 16% | 2.65% | -0.602% | 1.77% | 8.57% | -15.1% | 6.84% | 17.9% | -9.21%
8 | CC(c1cccc(S(N)(=O)=O)c1)N(C)CCOc1ccccc1 (stereo not given) | -0.74% | -15.6% | 10.5% | -4.48% | -5.12% | 2.1% | 14.4% | -1.96% | -2.35% | 1.25%
9 | CC(C)c1nc(CC(=O)N2CCCC(n3cncn3)C2)cs1 (stereo not given) | -0.0395% | 20.5% | -14.2% | 4.6% | 8.2% | 14.2% | 24% | 1.44% | 22.9% | -5.56%
10 | Cc1cccc(CN2CCc3nnc(CN4CCCC4=O)n3CC2)n1 | -3.64% | 14.3% | 1.97% | -2.06% | -2.28% | 8.67% | 9.65% | 4.83% | 10% | -8.05%
11 | COc1cccc2c1OCC(C(=O)NC1CCN(S(C)(=O)=O)CC1)C2 (stereo not given) | -2.9% | 16.2% | 3.48% | 3.59% | 12.2% | 18.7% | 16.9% | 5.85% | 17.1% | 93.6%
